# Screening data (PubChem)
# The entries come from a sample that favours hits as a whole.
# ALOX12 inh = inhibitors of human 12S-lipoxygenase ALOX12; purified 12hLO, xylenol orange hydroperoxide absorbance; Potency, µM (titrated, usually from 108 µM), for the others: at the highest dose activity change, negative = inhibition, actives largely listed as inhibitors; 580,000 compounds, 1.1% hits; AID 1671190; note: % is set by controls: 0 for no effect and ±100 for the full control effect
#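 Hydroperoxide product was detected by ferrous iron/xylenol orange as the 573 to 405 nm absorbance ratio. Arachidonic acid at 40 uM (final) was turned over for 30 min at room temperature by 150 nM human 12hLO, pH 7.0 Hepes buffer, after 15 min compound preincubation.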
# Sfp PPTase inh = inhibitors of Bacillus subtilis Sfp phosphopantetheinyl transferase; Biochemical Sfp PPTase activity, qHTS; Potency, µM, inactives show largest response in the series, negative = inhibition, hits mostly inhibitors; 310,000 compounds, 3.5% hits;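 note: the enzyme is Sfp with the accession as filed and its product quenches rhodamine fluorescence; 0% = enzyme reaction without inhibitor and -100% = no enzyme wells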
#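 After 15 min at room temperature with compound, 15 nM Sfp received 5 uM rhodamine-CoA plus 12.5 uM BHQ-2-ybbR (50 mM Hepes pH 7.6, 10 mM MgCl2). Rate came from the fluorescence difference over 30 min, ex 525/em 598 nm.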
# VDR inh = vitamin D3 receptor (human) inhibition. P11473. VDR-SRC2-3 peptide fluorescence polarization, 2 h. Potency, µM, inactives show max response, negative = inhibition, most hits filed as inhibitors. 400,000 compounds, 0.93% hits. AID 504847; note: % is set by controls: 0 for no effect and ±100 for the full control effect
# Target sequence (P11473 whole entry, looked up): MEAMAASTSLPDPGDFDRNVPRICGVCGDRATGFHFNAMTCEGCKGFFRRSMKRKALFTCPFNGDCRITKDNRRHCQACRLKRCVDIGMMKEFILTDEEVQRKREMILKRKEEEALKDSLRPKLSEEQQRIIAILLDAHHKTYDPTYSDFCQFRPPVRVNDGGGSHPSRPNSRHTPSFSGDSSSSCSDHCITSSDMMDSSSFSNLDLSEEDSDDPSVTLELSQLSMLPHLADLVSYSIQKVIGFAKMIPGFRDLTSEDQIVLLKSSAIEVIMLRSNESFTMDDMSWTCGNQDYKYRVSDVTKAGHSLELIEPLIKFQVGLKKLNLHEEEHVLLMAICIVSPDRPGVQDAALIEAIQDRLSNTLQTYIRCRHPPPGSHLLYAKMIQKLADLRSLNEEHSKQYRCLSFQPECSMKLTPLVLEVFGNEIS
#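 Fluorescence polarization assay of small-molecule disruption of VDR binding to coregulator peptide SRC2-3. Compounds and controls pin-transferred, then read after 2 h incubation at ambient room temperature.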
# GRP78 ERSR act = ER stress response induction in glioma | U87-MG GRP78 promoter luciferase reporter, 16 h | AID 602332 | 420,000 compounds, 0.02% hits | Potency, µM, for the others: at the highest dose activation, usual class: activators; note: series mostly up to about 76 µM; % of control where 0% means no effect; nearly all actives have a fitted effect of over 35% in size
#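 ERSR induction read as luciferase luminescence (Bright-Glo, 10 min at room temperature) in stably transfected human U87-MG glioma cells exposed to compounds for 16 h, using GRP78 as sensor.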
# G9a inh = inhibitors of human histone lysine methyltransferase G9a. G9a H3K9 monomethylation, AlphaScreen, 2 h. Potency, µM (highest dose often 102 µM), for inactives: top-dose activity, negative = inhibition, most hits filed as inhibitors. Q96KQ7. 350,000 compounds, 8.8% hits; note: % is set by controls: 0 for no effect and ±100 for the full control effect; nearly all actives have a fitted effect of over 75% in size
# Target sequence (Q96KQ7 913-1193 limits assumed): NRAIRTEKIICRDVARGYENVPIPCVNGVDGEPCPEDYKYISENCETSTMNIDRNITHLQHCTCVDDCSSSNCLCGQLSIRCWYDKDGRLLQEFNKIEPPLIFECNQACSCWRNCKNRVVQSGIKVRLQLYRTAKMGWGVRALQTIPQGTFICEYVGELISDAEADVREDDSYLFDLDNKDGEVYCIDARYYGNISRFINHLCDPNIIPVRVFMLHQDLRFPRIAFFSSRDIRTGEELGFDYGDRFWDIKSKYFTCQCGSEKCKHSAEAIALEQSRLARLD
#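 AlphaScreen read-out: biotin-H3K9 peptide (500 nM) methylation by 20 nM enzyme with 20 uM SAM, 2 h at room temperature after 15 min compound preincubation; anti-monomethyl H3K9 antibody plus donor/acceptor beads, 10 min dark.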
# Numbers without * were called inactive; i = inactive; ? = inconclusive; / = not tested or not shown; ! = not confirmed by another sample; [ ] = another dose, or the depositor's remark. Calls come from the whole dose curve; as a rule, active = well fitted curve in the direction sought with a large enough effect; inconclusive = small, poorly fitted or top-dose-only effect, or another doubt; inactive = no such curve, though single readings can be large; an effect the other way counts as inactive or inconclusive. Potency is the fitted concentration of half-maximal effect.
SMILES,ALOX12 inh,Sfp PPTase inh,VDR inh,GRP78 ERSR act,G9a inh
CCn1c(CSc2nnc(-c3cccnc3)n2-c2ccccc2C)nc2cc(C(=O)O)ccc21,/,?,/,/,13µM*
CC(C)(C)OC(=O)Nc1ccc(C(=O)NCC(c2cccs2)N2CCCC2)cc1 (stereo not given),-15%,/,/,/,/
Cn1nc(C(C)(C)C)cc1NC(=O)C(C)(C)Oc1ccc(Cl)cc1,-6%,/,/,/,/
Cc1ccc(C(=O)NC(c2cccs2)C(C)C)cc1C (stereo not given),3%,/,/,/,/
COc1ccc(CN(Cc2ccc(OC)cc2)[C@@H]2CO[C@H](CNC(=O)CC(C)(C)C)[C@H]2O)cc1,7%,/,/,/,/
Cc1ccc2cc(CCl)c(Cl)nc2c1,-9%,-1%,9%,-1%,-28%[12.7 µM]
CC(=O)c1cccc(S(=O)(=O)NC2CCSc3ccccc32)c1 (stereo not given),?,6%,-10%,1%,28µM*
CCCn1nc(S(=O)(=O)N2CCCCC2)c(C(=O)OCC)c1C,6.3µM*,/,/,/,/
Cc1ccc(C(=O)N2CCCCCCNC(=O)[C@@H]3C[C@@H](c4nc(-c5cccnc5)no4)C[C@@H]32)s1,33%,/,/,/,/
Cc1ccnc(NCc2ccc(Cl)cc2)c1,?,7%,-2%,4%,-10%
COc1cc(OC)cc(C(=O)NC(=S)Nc2cccnc2)c1,?,3%,-1%,0%,?
CC(C)N(C)C(=O)CSc1nc(NC2CC2)c2ccccc2n1,9%,/,/,/,/
COc1ccc(OC)c(-c2nnc(SCC(=O)NC3CCCCC3)o2)c1,404%,9%,3%,-3%,45µM*
NOCC(=O)O,3%,/,-1%,-2%,6µM*!
CN(CC(=O)Nc1cccc(C#N)c1)Cc1ccc(Cl)cc1,-16%,14%,-9%,-5%,6%
Cc1cc(=O)oc2cc(OC(=O)[C@H](C)NC(=O)OC(C)(C)C)c(Cl)cc12,-1%,/,/,/,/
COC(=O)c1ccc(COc2ccc3c(=O)c(Oc4ccccc4F)c(C(F)(F)F)oc3c2)cc1,-42%,/,/,/,/
CC(=O)Oc1cccc(N2C(=O)C3C4C=CC(C4=C(C)C)C3C2=O)c1 (stereo not given),0%,56µM*,?,-6%,-40%[2.33 µM]
CC(C)CNc1nc(C(=O)Nc2nnc(C3CC3)s2)cs1,27%,/,/,/,/
Cc1cc(O)c(-c2cc(O)c(C)cc2O)cc1O,?,2.5µM*,25µM*,-13%,2µM*
O=C1CCCC2=C1C(c1ccccc1F)n1nnnc1N2 (stereo not given),-8%,/,/,/,/
COc1ccc2[nH]c3c(N4CCc5ccccc5C4)ncnc3c2c1,?,-13%,-24%,-12%,45µM*
CNC(=S)N/N=C/c1cn(CCOc2ccc(OC)cc2)c2ccccc12,40µM*,8%,1%,0%,13%[59 µM]
Cc1oc(/C=N/NS(=O)(=O)c2ccccc2)cc1Br,3%,-5%,-16%,-1%,16µM*
COc1ccc(-c2nc(Cn3c(-c4cccc(Cl)c4)nc(C)c(CCO)c3=O)c(C)o2)cc1,-8%,/,/,/,/
SMILES,ALOX12 inh,Sfp PPTase inh,VDR inh,GRP78 ERSR act,G9a inh
COc1ccc(Nc2nnc(SCc3cc(=O)n4ccsc4n3)s2)cc1,?,56µM*,-14%,3%,4µM*
Cc1c(-c2ccccc2)oc2c(C(=O)NC3CCN(C(C)C)CC3)cccc2c1=O,-12%,/,/,/,/
CCN(CC)c1ccc(CNc2nnnn2C)cc1,-2%,4%,5%,-1%,32µM*
COc1ccc(CNC(=O)CCC(=O)Nc2cccnc2)cc1,20%,12%,1%,-2%,40µM*
O=C1NC2(C(=O)Nc3cccc(Cl)c3)CCC(=O)N2c2ccccc21 (stereo not given),36%,/,/,/,/
Cc1ccc(S(=O)(=O)Nc2ccc(N(C)C)cc2)cc1,-4%,-1%,10%,-1%,-148%[59 µM]
CCOC(=O)c1ccc(COC(=O)c2ccc3c(c2)-c2ccccc2C3=O)cc1,-10%,3%,?,-3%,0%[59 µM]
CCCN1CCN(C(=O)CN2C(=O)c3cccnc3Oc3ccc(Cl)cc32)CC1,-7%,/,/,/,/
CCN(CC)CCN(C(=O)c1ccc(C(=O)c2ccccc2)cc1)c1nc2ccc(OC)cc2s1,-4%,-14%,11%,6%,45µM*
CC(=O)OCCCNc1cc(Sc2nc3ccccc3s2)c2nonc2c1[N+](=O)[O-],/,2.5µM*,?,-2%,?
Cc1ccc(CNC(=O)CC2Nc3c4ccccc4nc(=S)n3C2=O)cc1 (stereo not given),-8%,-22%,/,/,-31%
CC(=O)CSc1ncnc2nc[nH]c12,?,0%,14%,-4%,-3%[59 µM]
C[S+](=O)([O-])N1CCCC2(C1)C(=NC1CCCC1)NC(=O)N2c1cc(F)cc(F)c1 (stereo not given),89µM*,/,/,/,/
CCOc1cc2[nH]c(=S)n(CCN3CCC(C)CC3)c(=O)c2cc1OCC,7%,3%,-2%,-5%,18%[0.501 µM]
Cc1ccc(Nc2nnc(SCC(=O)c3ccc(Cl)s3)s2)c(C)c1,-26%,/,/,/,/
CCOc1cccc2sc(N(CCCN(C)C)C(=O)c3ccc(S(=O)(=O)N(C)Cc4ccccc4)cc3)nc12,?,56µM*,10%,-6%,?
O=C(CN1C(=O)/C(=C/c2ccccc2)SC1=S)Nc1ncc(Cc2ccccc2)s1,-12%,-6%,-1%,-2%,50µM*
CCOc1ccc(CN(CCc2ccc3c(c2)OCO3)Cc2cc(OC)cc(OC)c2)cc1,?,/,-15%,-1%,1.4µM*
Cc1cc2nc(CS)[nH]c2cc1C,0%,40µM*,?,?,10µM*
CC(=O)Nc1ccc(N2CCCC2)cc1,-12%,40µM*,10%,-1%,?
CCOc1ccc(NC(C(=O)Nc2cccc(C(C)=O)c2)c2ccccc2)cc1 (stereo not given),9%,9%,5%,0%,45µM*
CCOC(=O)CN1CC23C=CC(O2)C(C(=O)NC2CCCC2)C3C1=O (stereo not given),383%,?,-7%,-3%,45µM*
CC(=O)N(c1ccc2oc(=O)sc2c1)S(=O)(=O)c1ccc(C(=O)O)cc1,-5%,56µM*,79µM*,0%,18µM*
CCCN(C(=O)Cn1nc(Cc2ccncc2)c2ccccc2c1=O)c1ccc(F)cc1,84%,/,/,/,/
COc1ccc(Cl)cc1S(=O)(=O)n1nnc2ccccc21,0%,13%,29%,-5%,50µM*
Cc1ccc(S(=O)(=O)NCC(=O)OCc2cc(=O)oc3c(C)c(C)ccc23)cc1,-21%,/,/,/,/
C#CCN(C[C@H]1[C@H](OC(=O)NCC2CCCCC2)[C@H](OC(=O)NCC2CCCCC2)C[C@H]2C(=O)N(c3ccccc3)C(=O)[C@@H]12)S(=O)(=O)c1ccc(C)cc1,45µM*,/,/,-2%,/
CCOC(=O)CN1CC23C=CC(O2)C(C(=O)Nc2ccc(OC)cc2OC)C3C1=O (stereo not given),427%,-15%,-12%,-1%,50µM*
